From the supplement of paper PMC3334620
In all, about 33,000 sequences were measured (“E-score (-0.5 to 0.5)”: median about -0.035, highest 2% from about 0.34 on). Shown is part of a subset that was picked to be rich in the highest values.

Biological target: T1, Mot3 (UniProt P54785)
T1 sequence: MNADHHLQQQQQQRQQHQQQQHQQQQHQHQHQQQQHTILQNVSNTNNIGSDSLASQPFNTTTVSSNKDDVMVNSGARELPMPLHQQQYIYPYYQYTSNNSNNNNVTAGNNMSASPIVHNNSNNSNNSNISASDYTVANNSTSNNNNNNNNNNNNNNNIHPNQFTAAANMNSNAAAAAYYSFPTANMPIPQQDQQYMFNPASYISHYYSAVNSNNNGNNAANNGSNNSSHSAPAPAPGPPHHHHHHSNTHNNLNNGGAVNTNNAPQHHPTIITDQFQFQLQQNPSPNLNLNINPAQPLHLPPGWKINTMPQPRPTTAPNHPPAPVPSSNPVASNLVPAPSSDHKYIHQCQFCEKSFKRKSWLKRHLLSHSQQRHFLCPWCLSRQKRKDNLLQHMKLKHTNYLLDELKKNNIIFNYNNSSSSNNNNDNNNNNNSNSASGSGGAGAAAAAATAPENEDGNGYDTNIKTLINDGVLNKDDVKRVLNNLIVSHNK
Assay: PBM E-score (8-mer binding enrichment) (E-score (-0.5 to 0.5)); higher = stronger / more preferred TF binding
Conditions: protein concentration: 200 nM; construct: GST-full length
Method: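 Universal 'all 10-mer' protein binding microarrays (Agilent AMADID 015681) probed with GST-tagged S. cerevisiae TFs (full-length or DBD) made by in vitro transcription/translation (PURExpress), about 100-200 nM. Bound TF was detected with fluorescent anti-GST. Each ungapped 8-mer (which stands for itself and its reverse complement) is scored by the PBM enrichment score (E-score), a modified Wilcoxon-Mann-Whitney statistic from -0.5 to +0.5, computed with the Universal PBM Analysis Suite. Scale: above 0.35 generally sequence-specific binding.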

Sequence	PBM E-score
GGCCCAGA	-0.411
AACAGAAG	0.0357
ACGTTCCA	0.0401
GATGTAGA	0.195
AATGTTGA	0.162
CGGTGTCC	-0.376
CTGAATGA	0.00529
AAGCTATA	-0.00123
CGCTCCTC	-0.269
CTTCCTGC	-0.0264
ACAACTAA	0.183
GAAGCTAC	-0.0982
GGAAGGTA	0.251
ACGCTTTG	-0.111
CGTAGGAC	-0.166
AACATGCT	0.308
GCCTCGCC	-0.17
CCAAGACG	-0.236
ATTGTAAA	0.3
CAAAGGCC	-0.151
CTCACGAG	-0.266
CTGTAAAG	0.24
AACAGCCT	0.0281
GGTGCCTA	0.492
GTACCCAC	0.0626
AATAACAT	0.349

Sequence	PBM E-score
AACATTGT	0.257
CGTGTAAA	0.438
GACAACAC	0.261
GGTGCGAC	-0.251
ACGTGTCG	0.24
ATTTACAG	0.228
CGCCTCCA	-0.0882
CGAGAGAG	-0.145
AGGGTCCA	-0.297
GTCGCACA	-0.125
GATCCATA	-0.201
CGGGCCAC	-0.257
AGGCACTG	0.483
CTAGAACC	-0.0352
GAATGTAA	0.295
AGGACACT	-0.159
CGGAAACC	-0.352
GCCCTTAC	-0.0326
CCGGTACA	0.0242
AATGAGCC	-0.238
AGAGCCTC	-0.422
ACGAACAT	0.109
TCTAGACA	0.167
AGCTATGC	-0.0718
AGGCACAC	0.487
AGAAAAAT	0.133

Sequence	PBM E-score
ACAGGAAC	0.466
ATTGTGTC	0.139
CCGTATAG	-0.208
ATAGGTGC	0.24
ACGTGTCA	0.342
ACACTGAC	0.196
GCACAAGC	0.117
GCAGGACC	-0.237
AGAGCACT	-0.0229
CATTTACA	0.363
GTTTCCTA	0.411
TAAAAGCA	-0.123
ATTGCCTG	0.482
AAGAGCTC	0.00626
TAGAGGGA	-0.0707
ACACGGGC	0.259
GACACGTA	0.26
AAAGGCTC	0.354
ATTAACAA	0.328
AAGGAACA	0.453
CATAGGCC	0.135
AATGAGGT	-0.0627
GCGTTGGA	0.0942
ATGCTGCG	-0.101
CGTACACG	0.226
ACAGCCCA	-0.0365

Sequence	PBM E-score
ACACGCTC	0.305
ACATGATC	0.385
CACACGGA	0.0661
AAGGAAGG	0.176
AAAACATA	0.314
ATGTAATA	0.405
GCATTACC	0.0719
CAGTGCGC	-0.292
AGGGTCTA	-0.153
CTGCTTGC	0.0147
AAAAGATG	0.11
AACGTGTC	0.273
CGTGTGTA	0.349
AATACACG	0.394
AGTTCCTG	0.403
CCCAGGAC	-0.288
TGCCTACA	0.487
AAGCCCAT	-0.253
CTAGTTTC	-0.178
CAGATACG	-0.243
GCGTGTAC	0.337
GCAGGATA	-0.121
GACATGGA	0.167
CCTGTAAG	0.282
AGCGTGCC	0.343
TTGTAAAA	0.321

Sequence	PBM E-score
AGGATACA	0.157
GCTCCCCC	-0.288
CAAAGGAG	-0.0795
CTAGGATC	-0.0652
TTACAGAA	0.106
CACGCTGG	-0.0203
AAGCAAGA	0.0175
CGTGCCCA	0.355
GGCAGGAC	-0.14
ACCGTGTC	0.216
CGTGTAAG	0.38
GCTAGGTA	-0.0278
ATCAGGCC	-0.0425
TCTCAGAA	-0.0878
GGACTACA	0.102
CAGGCAAG	0.491
CATGTTGA	0.401
GAGGCATC	0.145
CCCCTAAG	-0.313
GTAGGATA	0.185
GTTACGCA	0.207
GTTGTGTA	0.373
GCTGTGAC	-0.128
AATAGGAT	-0.00596
AGCAGTAG	-0.226
ATCCATCA	-0.0789

Sequence	PBM E-score
GAAGTACC	0.00084
ATGTAAAT	0.42
CGTAATAA	0.288
GGCCGAGA	-0.209
AGGTTGAT	-0.099
AGGGAAAT	-0.0244
CGCTCCAC	-0.234
AGGCGAAC	-0.0626
ACAACGTG	0.114
TGGAGGAA	0.0436
CCCTTAAA	-0.00813
AGTCTGAA	-0.204
AGATGTAA	0.272
AACGGCGG	-0.117
CTATGCAA	0.0284
AATAACAC	0.31
ATGTGTAA	0.352
CCGGATGC	-0.24
CTCAGGCA	0.462
GCGCAAGC	-0.172
CAACAACA	0.315
CCTTTACC	0.102
CGACTTGC	-0.263
CTGTGTGA	0.181
TCAGGAAA	0.394
CTCGTGTA	0.353

Sequence	PBM E-score
GCGTAACA	0.196
TCAACACA	0.353
ACACCGGA	0.0203
GGAAGGAA	0.384
TGGCACAA	-0.0932
CAAGGAAG	-0.00272
CGATGGGA	-0.272
ATACCCAT	0.142
CTCTACCA	-0.192
ATTACTCA	0.165
CCAACTAA	0.0699
GCAAGGCA	0.469
ATCCTTAA	0.00499
GTAAGTAA	0.169
ATCAACAA	0.224
CCCCTTGC	-0.152
CGGGCAAC	-0.129
GTGAAAAA	0.155
GAAACTCA	-0.0953
AACCTTCA	0.215
AGCCCGAT	-0.195
AGATGTTG	-0.102
AGGTCGAA	0.00993
AATTTTAG	0.004
AGGTACCA	0.361
GCTGTAAA	0.25

Sequence	PBM E-score
AGTGTTAG	0.0278
ATTGCCAG	-0.156
ATCTACAA	0.205
ATACACGC	0.37
AGCTACAT	0.145
CTCAGGGC	-0.29
AGCGTGCG	-0.185
GCAAGGGA	-0.155
ACACAAGT	0.164
AAGGAACT	0.416
ATAGGTGG	0.0389
TCAGGCGA	-0.0408
ACGTAAAC	0.251
CCAGGAAC	0.406
ACCGAGGA	-0.111
CCGTGTCC	0.0332
AGCCAACG	0.0732
CCCATCTC	-0.269
ATAGCACG	-0.00445
AAATTACA	0.365
ACACCCCG	-0.336
AGTACCAA	0.013
CATGTAGG	0.374
CCCCGGGG	-0.37
CCGCCTTC	-0.226
CGGAAACA	0.0963

Sequence	PBM E-score
GTCCAACA	0.153
ACCGTGCC	0.336
CTCAAGAC	-0.131
TCAAGGGA	-0.213
GTCGTGTA	0.376
AGGAACCG	0.442
TAAAACGA	0.0299
GACACTAA	-0.106
ATCAATGC	-0.189
GCGGTCAA	-0.0964
CAGGTAAG	0.271
AACCGACA	0.0529
AACAGGTA	0.269
ATGTTAAC	0.397
GCCTACAC	0.344
ACTTGTAT	0.173
AATACACC	0.271
AAGTCCGT	-0.0474
ACACACGC	0.174
GTACCTAC	0.405
